An excerpt weighted towards active compounds, which were near 11% of everything screened.
RORgamma inh – inhibitors of mouse ROR gamma transcriptional activity | P51450 | Drosophila S2 Gal4-RORgamma UAS-luciferase reporter, 20 h | Potency, µM (highest dose often 53.6 µM), without a hit: at the highest dose activity change, negative = inhibition, actives largely listed as inhibitors | hit rate 5.4% among 310,000; also: potency is read from the fitted curve at half-maximal effect; % is scaled to controls: 0 for no effect and ±100 for the full control effect; nearly all actives have a fitted effect of over 60% in size
Target sequence (P51450 whole entry, looked up, the tested form may be a part): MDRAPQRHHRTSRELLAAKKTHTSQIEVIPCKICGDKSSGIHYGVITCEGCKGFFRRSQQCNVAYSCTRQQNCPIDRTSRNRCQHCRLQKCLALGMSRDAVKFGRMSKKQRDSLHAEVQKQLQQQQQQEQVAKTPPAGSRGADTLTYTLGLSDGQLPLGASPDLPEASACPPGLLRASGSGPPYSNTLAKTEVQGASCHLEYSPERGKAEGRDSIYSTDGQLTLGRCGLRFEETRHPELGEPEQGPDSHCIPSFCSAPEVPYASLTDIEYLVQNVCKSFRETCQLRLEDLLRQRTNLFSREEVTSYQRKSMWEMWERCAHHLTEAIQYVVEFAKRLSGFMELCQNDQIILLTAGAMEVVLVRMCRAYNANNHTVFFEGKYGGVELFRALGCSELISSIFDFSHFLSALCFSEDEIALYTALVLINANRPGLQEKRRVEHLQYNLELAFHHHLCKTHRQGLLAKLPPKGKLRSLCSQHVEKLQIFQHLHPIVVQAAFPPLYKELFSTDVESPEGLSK
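Read-out: Photinus luciferase luminescence; inhibitors lower reporter signal. Insect Schneider cells with Gal4-ROR gamma fusion under metallothionein promoter, UAS reporter; 700 uM final copper sulfate induction, 20 hr, ambient temperature.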
IL1B secr inh – blocks inflammasome-driven IL-1 beta release; THP-1 LPS/ATP IL-1B secretion, AlphaLISA, 16 h; active compounds read low; activity change, % at 57.5 µM; hit rate 4.7% among 360,000; in the data active = activity change below about -50%; inconclusive = mostly about -30% to -49%; also: % is scaled to controls: 0 for no effect and ±100 for the full control effect
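Secreted IL-1B measured by AlphaLISA bead assay after 16 h compound exposure of THP-1 cells; compounds (final up to 57.5 uM) added 1 h before LPS (250 ng/mL) and ATP (1.25 mM) stimulation; lower signal means less secretion.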
SW480 rerep – inducers of DNA re-replication in SW480 colon cancer cells; SW480 DNA re-replication, Hoechst DNA content imaging, 48 h; Potency, µM (titrated, usually from 46.1 µM), for the others: at the top dose re-replication activation, most hits filed as activators; hit rate 1.8% among 340,000; AID 624297; also: potency is read from the fitted curve at half-maximal effect; % of control where 0% means no effect; nearly all actives have a fitted effect of over 55% in size
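Image-based read-out: total Hoechst fluorescence of nuclei (405 nm excitation, 500-530 nm emission), with hits raising the fraction of high-intensity nuclei. SW480 colon cells incubated 48 hr with compounds at 37 C.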
VP16 counter – counter-screen for ROR gamma inhibitors: Gal4-VP16 reporter; hit rate 3.5% among 310,000; Drosophila S2 Gal4-VP16 UAS-luciferase, luminescence, 20 h; Potency, µM (highest dose often 53.6 µM), for the others: top-dose activity, negative = inhibition, actives largely listed as inhibitors;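 also: Gal4-VP16 expression switched on by copper sulfate through the metallothionein promoter; potency is read from the fitted curve at half-maximal effect; % is scaled to controls: 0 for no effect and ±100 for the full control effect; nearly all actives have a fitted effect of over 50% in size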
MCF10A rereplic – inducers of DNA re-replication in MCF 10A breast cells | MCF 10A DNA re-replication, Hoechst nuclear intensity, 48 h | Potency, µM (top dose mostly 46.1 µM), for the others: at the highest dose activity, positive = re-replication, hits mostly activators | hit rate 2.9% among 350,000; also: potency is read from the fitted curve at half-maximal effect; % of control where 0% means no effect; nearly all actives have a fitted effect of over 50% in size
Numbers without * were called inactive; u = inconclusive; x = not tested or not shown; [ ] = another dose, or the depositor's remark. Unless noted, calls follow the shape of the dose curve; as a rule, active = well fitted curve in the direction sought with a large enough effect; inconclusive = small, poorly fitted or top-dose-only effect, or another doubt; inactive = no such curve, though single readings can be large; an effect the other way counts as inactive or inconclusive.

SMILES | RORgamma inh | IL1B secr inh | SW480 rerep | VP16 counter | MCF10A rereplic
Cc1ccc(S(=O)(=O)Nc2cccc(C(=O)NCc3cccnc3)c2)cc1F | x | 16 | 6.5µM* | x | 2.9µM*
CCOc1cc(/C=N/NC(=O)c2cc(C)n(-c3ccc(F)cc3)c2C)ccc1O | -2% | 11 | -17% | -9% | 11%
COc1ccc(-c2ccc3c(N)c(C(=O)NC(C)C)sc3n2)cc1OC | -1% | x | 18µM* | -4% | 18µM*
CNC(=S)N/N=C/c1cn(Cc2ccc(F)cc2)c2ccccc12 | 0.89µM* | -20 | 0% | 1.1µM* | u
CN(CC(=O)Nc1ccc(F)cc1)C(=O)COC(=O)Cc1c(F)cccc1Cl | x | -17 | -51% | x | u
COc1cccc(-c2nc(-c3ccccn3)no2)c1 | u | 17 | -8% | 4.5µM* | -4%
CN1CCN(c2sc(S(C)(=O)=O)nc2S(=O)(=O)c2ccc(Cl)cc2)CC1 | -31% | u | -11% | 1% | 13%
Cc1ccccc1NC(=O)CCN1CCN(C)CC1 | 10µM* | 4 | -5% | -10% | 0%
CC(=O)N1N=C(c2ccco2)CC1c1cccs1 (configuration not stated) | -5% | 7 | -2% | 11% | -3%
CC(C)(C)c1cc(O)c(C(C)(C)C)cc1O | -32% | x | x | -18% | x
COc1cc(C(=O)COC(=O)c2ccc([N+](=O)[O-])o2)cc(OC)c1OC | x | -10 | -2% | x | 4%
Cc1ccsc1CNCc1cc(Cl)ccc1O | x | -19 | -46%[9.22 µM] | x | u
CC12CC[C@@H]3c4ccc(OS(=O)(=O)O)cc4CC[C@H]3C1CCC2=O (some centres not stated) | -14%[16.9 µM] | x | x | -9%[17 µM] | x
O=C(Nc1ccccc1)Nc1ccc(Cl)nc1Cl | x | -79* | u | x | 4%
CC1=C(C(=O)N(C)C)CC(CC(=O)NC2CCCCC2)C(=O)N1CCC1=CCCCC1 (configuration not stated) | x | -21 | x | x | x
CCOC(=O)c1cc(-c2ccccc2)n(CCC(=O)N2CCN(c3ccc(OC)cc3)CC2)c1C | u | -60* | 4% | 0% | 26µM*
O=C(NNS(=O)(=O)c1ccc([N+](=O)[O-])cc1)C(=O)Nc1cccc(C(=O)O)c1 | -38% | -20 | -15% | 10% | u
COc1ccc(CCN2C(=O)CSC2c2ccc(OC)c(OC)c2)cc1OC (configuration not stated) | 41% | 0 | -15% | -13% | 3%
Oc1ccc(Br)cc1/C=N/n1c(-c2ccccc2)n[nH]c1=S | x | -7 | 1% | x | 18%
CC(=O)c1ccc(OCC(=O)NC2CCCCCC2)cc1 | x | 14 | -3% | x | 11%
CN(C(=O)COC(=O)c1cnc(Cl)c(Cl)c1)C1CCCCC1 | x | -96* | 0% | x | 2%
O=C(Nc1cccc(NC(=O)c2ccc(Cl)cc2Cl)c1)c1cccnc1 | -10% | -54* | -1% | 2% | 10%
c1ccc(-c2cc(NCCN3CCCCC3)c3ccccc3n2)cc1 | -14% | -99* | u | -16% | 13%
Cc1n[nH]c(=S)n1/N=C/c1ccccc1OCc1ccc(Cl)cc1Cl | 2.8µM* | 12 | u | 7.1µM* | 4%
O=C(CCNC(=O)c1ccc([N+](=O)[O-])cc1)NCCc1ccccc1 | 2% | -57* | -29% | 26% | 1%
SMILES | RORgamma inh | IL1B secr inh | SW480 rerep | VP16 counter | MCF10A rereplic
COc1ccc(C=C(C(=O)c2ccccc2)C(=O)c2ccccc2)cc1 | x | -82* | x | x | x
CCOC(=O)CN1C(c2ccccc2O)Nc2ccc(Br)cc2C1c1ccccc1 (configuration not stated) | -95% | 17 | -2% | 7.1µM* | 6%
N#CC(C#N)=C(Nc1ccc(F)cc1)SCc1cccc(F)c1 | u | u | -32% | 14µM* | 23µM*
CCOc1cc(NC(=S)NCC2CCCO2)c(OCC)cc1NC(=O)c1cccc(C)c1 (configuration not stated) | 4.5µM* | u | 19% | 11µM* | u
COc1ccc(/C=C\C(=O)CC(O)(c2ccccc2)C(F)(F)F)cc1 (configuration not stated) | u | -74* | 1% | -8% | -4%
COCCNc1nc(-c2ccc(OC)cc2)c(-c2ccc(OC)cc2)s1 | 11µM* | -26 | -97% | -19% | u
C[C@H]1C(=O)N(S(=O)(=O)c2ccccc2[N+](=O)[O-])[C@H]1c1ccc(-c2ccccc2)cc1 | 0% | x | x | 9% | x
O=C(Nc1ccccc1)c1cc(C2CCCCN2C(=O)c2cccs2)on1 (configuration not stated) | x | -10 | x | x | x
S=C(NCc1cccc(Cl)c1)NC1CCCCC1 | 2.8µM* | -18 | -17% | 14µM* | u
O=C(Nc1nccs1)c1ccc(CSc2nnnn2-c2ccccc2)cc1 | u | u | u | 14µM* | -3%
Cc1cccc(S(=O)(=O)c2c(N)n(/N=C/c3ccccc3)c3nc4ccccc4nc23)c1 | -8% | -29 | 12% | -8% | 16%
O=C(Nc1ccc(N2CCOCC2)c(Cl)c1)c1cccnc1Cl | u | -6 | -3% | 4% | -14%
O=C(NC(=S)NCc1ccccc1)c1ccc2c(c1)OCO2 | 7.9µM* | -20 | -5% | 11µM* | 19%
CCC(C)NC(=O)C1CCC(CNS(=O)(=O)c2ccc3c(c2)N(C(C)=O)CCO3)CC1 (configuration not stated) | 1% | -6 | 27% | 2% | -2%
Cc1nn(CC(=O)NC2CCCCC2)c(C)c1[N+](=O)[O-] | x | -7 | x | x | x
CCN(CC)C(=O)c1sc2nc(-c3cccs3)cc(-c3ccc(Cl)cc3)c2c1N | -28% | 32 | 13µM* | 3% | u
Cc1cc(CN2CCC(n3nccc3NC(=O)c3ccccc3C)CC2)n[nH]1 | -3% | 0 | -9% | 12% | 8%
CCOc1ccccc1NC(=O)c1ccccc1-c1ccccc1 | 44% | 34 | u | 2% | 10%
Cc1ccc(/C=N/NC(=O)c2csc3c2CCCC3)cc1 | u | 1 | u | -12% | 1.3µM*
O=c1oc2cc(O)ccc2cc1-c1ccccc1 | 6% | -2 | u | 3% | u
O=C(c1ccccc1)N1N=C(c2ccccc2O)CC1c1ccccc1 (configuration not stated) | -32% | 13 | 1% | 3% | -28%
COc1ccc(Cn2c(-c3ccc(C)cc3)c[n+]3ccccc23)cc1 | 11% | 0 | -2% | 18µM* | u

Assay outcomes from PubChem BioAssay.
